Screening results from PubChem.
Most compounds without a hit are left out; they make up all but 2% or so of the library.
CHT PAM: human CHT allosteric activation. Q9GZV3. 310,000 tested, 0.49% active. B-score at 10 µM. CHT-expressing cells, membrane potential dye, choline EC20; stronger effect = higher value; LV-AA mutant CHT in HEK293 cells. AID 488977;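 active = initial fluorescence not abnormally high and integrated response B-score, plate-corrected, over 3 SD above library mean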
Target sequence (Q9GZV3 whole entry, looked up): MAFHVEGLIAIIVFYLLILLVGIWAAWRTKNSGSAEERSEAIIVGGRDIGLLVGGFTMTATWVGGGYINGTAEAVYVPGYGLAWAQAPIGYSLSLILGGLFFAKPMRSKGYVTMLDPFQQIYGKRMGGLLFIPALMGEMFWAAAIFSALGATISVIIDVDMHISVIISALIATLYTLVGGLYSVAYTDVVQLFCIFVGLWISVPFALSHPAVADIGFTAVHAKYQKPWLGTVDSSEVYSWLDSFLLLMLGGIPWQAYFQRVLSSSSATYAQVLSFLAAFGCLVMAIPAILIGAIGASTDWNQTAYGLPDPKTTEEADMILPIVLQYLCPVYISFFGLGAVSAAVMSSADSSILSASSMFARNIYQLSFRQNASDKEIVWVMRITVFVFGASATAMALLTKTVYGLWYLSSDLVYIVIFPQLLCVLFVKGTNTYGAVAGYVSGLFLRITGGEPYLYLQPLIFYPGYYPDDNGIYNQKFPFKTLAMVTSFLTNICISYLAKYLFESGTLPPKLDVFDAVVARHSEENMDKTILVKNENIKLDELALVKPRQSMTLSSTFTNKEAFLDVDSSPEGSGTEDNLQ
Kir21 inh: Kir2.1 (mouse) channel inhibition; P35561; HEK293-Kir2.1, FluxOR thallium flux fluorescence; stronger effect = lower value; B-score at 10 µM; 310,000 tested, 0.85% active;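 active = fluorescence ratio B-score at or below minus 3 SD of library scores, with starting-brightness B-score within 2 SD, cut at about -4.2 in these data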;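 also: channel flux triggered by added potassium and thallium sulfate stimulus; B-score of peak minus minimum fluorescence over baseline after thallium stimulus; more negative B-score means stronger Kir2.1 block with less thallium influx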
CHT inh: human CHT choline transport inhibition; Q9GZV3; CHT-expressing cells, membrane potential dye, choline response; stronger effect = lower value; B-score at 10 µM; 310,000 tested, 0.86% active; AID 488975;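 active = B-score over 3 SD under the library average, and starting fluorescence ratio not unusually high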;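 also: choline stimulus applied at its EC90 after an EC20 pre-addition; B-score computed on integrated fluorescence ratio after choline addition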
H9c2 TAG inh: triacylglycerol accumulation inhibition; H9c2 cells, Nile Red lipid (TAG) fluorescence; cells loaded with 200 µM oleic acid; inhibition, % at 12.5 µM; 230,000 tested, 0.66% active; AID 651582;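 active = pattern-corrected inhibition of lipid staining of at least 50% with the nuclear-stain viability signal not falling by more than 50%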
CHT inh conf: confirmation of human choline transporter CHT inhibitors. shares compounds with CHT inh. CHT-expressing cells, choline membrane potential dye; LV-to-AA substituted CHT, HEK293 cells. AID 493221. CHT activity remaining % of control (stronger effect = lower value), % at 10 µM. 2,400 tested, 70% active;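 active = choline transporter activity left, mean of duplicates at 10 µM, below buffer-only control mean minus 3 SD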;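 also: depolarization triggered by choline at its EC90 following an EC20 pre-addition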
HEK293 MPD ctr: activity in parental HEK293 cells lacking CHT; shares compounds with CHT inh; membrane potential dye, choline response; active = decrease or increase beyond buffer ±3SD; 2,400 tested, 4% active; membrane potential ratio readout (active if shifted either direction beyond buffer ±3SD; no single direction) at 10 µM;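 also: parental cells lack the transporter so any hit is non-specific; ratio is peak minus trough fluorescence over baseline after EC90 choline challenge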
Each line names hits and unclear results; the compound was inactive in the other large screens (follow-up assays come after a bar, where shown).

CN(C)c1ccc(C2/C(=C(/O)c3ccccc3)C(=O)C(=O)N2CCCC(=O)O)cc1 (configuration not stated)	CHT inh -6.6 | CHT inh conf inactive | HEK293 MPD ctr inactive
COc1ccc(C)cc1Nc1n[n+](-c2ccccc2)c(-c2ccc(NC(C)=O)cc2)s1	none
CC(NCc1ccc(F)cc1)C(=O)Nc1cc(S(=O)(=O)N2CCCCC2)ccc1Cl (configuration not stated)	CHT inh -5.77 | CHT inh conf 50.3% | HEK293 MPD ctr inactive
COc1cc(C=O)ccc1OCCOCCOc1ccccc1Cl	CHT inh -5.56 | CHT inh conf 63.4% | HEK293 MPD ctr inactive
O=C(NC1CCCN(Cc2ccc(Cl)cc2)C1)c1c(F)ccc(F)c1F (configuration not stated)	none
Cc1cccc(C(=O)Nc2nsc(N)n2)c1	none (no result: H9c2 TAG inh)
c1ccc(Nc2c3c(nc4ncnn24)CCC3)cc1	none (no result: H9c2 TAG inh)
NS(=O)(=O)c1ccc(CCNc2nc(CN3CCOCC3)nc3sc4c(c23)CCC4)cc1	none
Cc1csc(C(C)NC(=O)c2ccc(OC3CCN(CCc4ccccc4)CC3)cc2)n1 (configuration not stated)	CHT inh -6.36 (no result: H9c2 TAG inh) | CHT inh conf 29.8% | HEK293 MPD ctr 2.57
N=c1n(CCN2CCOCC2)c2ccccc2n1CC(O)COc1ccccc1 (configuration not stated)	none
CNC(=S)N/N=C/c1ccccc1Cl	none (no result: H9c2 TAG inh)
CC1CCN(C(=O)c2ccc3c(c2NCCO)C(=O)c2ccccc2C3=O)CC1	CHT inh -6.31, H9c2 TAG inh 118.4 | CHT inh conf 50.2% | HEK293 MPD ctr 2.25
O=C(NCC1CCCN(C2Cc3ccccc3C2)C1)c1cccs1 (configuration not stated)	none (no result: H9c2 TAG inh)
O=C(O)c1ccccc1NSc1ccccc1[N+](=O)[O-]	CHT inh -5.41 | CHT inh conf 62.2% | HEK293 MPD ctr inactive
CCCCNC(=O)c1ccc2c(OCC)n(CCCC)nc2c1	CHT inh -7.08 | CHT inh conf 57.5% | HEK293 MPD ctr inactive
CCCn1c(=O)c2c(nc3n2CCCN3CCc2ccc(OC)c(OC)c2)n(C)c1=O	CHT inh -5.2 (no result: H9c2 TAG inh) | CHT inh conf 70% | HEK293 MPD ctr inactive
Cc1nnc2c(NC3CCCCC3)nc3ccccc3n12	none (no result: H9c2 TAG inh)
Brc1ccc(C2=Nc3ccccc3C(c3ccncc3)=NN2)cc1	CHT inh -11 | CHT inh conf inactive | HEK293 MPD ctr inactive
O=[N+]([O-])c1cc(Br)cc(C=Nc2ccc3c(c2)OCO3)c1O	CHT inh -7.99 | CHT inh conf 31.9% | HEK293 MPD ctr inactive
CCOC(=O)C1(Cc2cccc(OC)c2)CCCN(C(=O)CNC(C)=O)C1 (configuration not stated)	none
Cc1noc(NS(=O)(=O)c2ccc(NC(=O)c3oc4ccc(Cl)cc4c3C)cc2)c1C	CHT inh -5.6 | CHT inh conf 59% | HEK293 MPD ctr inactive
O=C(CCN1C(=O)/C(=C\c2cccc(Br)c2)SC1=S)NCCCN1CCOCC1	CHT inh -5.6 (no result: H9c2 TAG inh) | CHT inh conf 69.0% | HEK293 MPD ctr inactive
Cc1ccc(-n2ncc3c2CC(C)(C)CC3NC(=O)c2ccncc2)cc1 (configuration not stated)	none
O=C(O)CSc1cc(C(=O)c2ccccc2O)cn2c(=O)c3c(-c4ccccc4)csc3nc12	CHT inh -7.02 | CHT inh conf 30.5% | HEK293 MPD ctr inactive
C[C@H](NC(=O)OC(C)(C)C)c1nnc(SCC(=O)c2ccc(Cl)cc2)o1	CHT inh -5.3 | CHT inh conf 69% | HEK293 MPD ctr inactive
CCn1c(SCc2nc(-c3ccc(Cl)cc3)no2)nnc1-c1ccco1	Kir21 inh -4.68, CHT inh -12.8 | CHT inh conf 3.1% | HEK293 MPD ctr inactive
Oc1c(/C=N/c2ccccn2)sc2ccccc12	CHT inh -8.2 | CHT inh conf inactive | HEK293 MPD ctr inactive
COc1cccc(C(=O)NCCNC(=O)c2cnccn2)c1	none (no result: H9c2 TAG inh)
O=C(CC(c1ccccc1)c1ccccc1)Nc1ccncc1	CHT inh -5.9 | CHT inh conf 56% | HEK293 MPD ctr inactive
CCCOc1cccc(OCC(=O)Nc2nc3ccccc3[nH]2)c1	none
Cc1ccc(SCC2=NN(c3nc(C)cc(C)n3)C(=O)C2)cc1	CHT inh -6.46 | CHT inh conf 23.4% | HEK293 MPD ctr inactive
Cc1ccccc1CN(C)CC(=O)Nc1ccccc1Oc1ccccc1	none (no result: H9c2 TAG inh)
Cn1c(=O)[nH]c(=O)c2c1nc(N/N=C/c1ccncc1)n2Cc1ccc(Cl)cc1	none
COc1ccc(NS(=O)(=O)c2cccc(C(=O)NCC(c3ccco3)N3CCCCC3)c2)cc1 (configuration not stated)	CHT inh -10.7 | CHT inh conf 0.3% | HEK293 MPD ctr inactive
CCOc1ccc(C2=C(C=C(C#N)C#N)C(c3ccccc3)c3ccccc3O2)cc1 (configuration not stated)	none (no result: H9c2 TAG inh)
O=c1cc(CNc2ccc(Br)cc2)nc2sccn12	CHT inh -5.4 (no result: H9c2 TAG inh) | CHT inh conf 59% | HEK293 MPD ctr inactive
CCCn1c2ccccc2c2cnn(CC(=O)NCCCN3CCCC(C)C3)c(=O)c21 (configuration not stated)	CHT inh -6.64 (no result: H9c2 TAG inh) | CHT inh conf 26.1% | HEK293 MPD ctr inactive
CN(C)CCn1c(=S)[nH]c2ccccc2c1=O	CHT inh -7.87 | CHT inh conf 28.5% | HEK293 MPD ctr inactive
O=C(O)c1cc(C(=O)O)cc(N2C(=O)CSC2=S)c1	none (no result: H9c2 TAG inh)
Cc1cc2c(ncn2Cc2ccccc2)c([N+](=O)[O-])c1C	CHT inh -5.3 (no result: H9c2 TAG inh) | CHT inh conf 50.7% | HEK293 MPD ctr inactive
CCc1ccc2nc(/N=C(\N)NC(=O)c3ccccc3)nc(C)c2c1	none
COc1ccc(-c2nn(-c3ccccc3)cc2CNC(=O)c2cccc([N+](=O)[O-])c2)cc1	none
CC(C)C(NC(=O)C1CCCCC1)C(=O)NCCc1ccccc1 (configuration not stated)	none
O=C(O)c1ccc2c(=O)n3c(nc2c1)/C(=C/c1ccc(C(F)(F)F)cc1)CC3	none (no result: H9c2 TAG inh)
c1cncc(-c2nc(N3CCOCC3)c3c4c(sc3n2)CCC4)c1	none
Cc1cc(NS(=O)(=O)c2ccc(NC(=O)c3ccc(Cl)cc3Cl)cc2)no1	CHT inh -9.4 (no result: H9c2 TAG inh) | CHT inh conf 13% | HEK293 MPD ctr inactive
c1ccc(CCNc2c3c(nc4ncnn24)CCC3)cc1	CHT inh -7.1 (no result: H9c2 TAG inh) | CHT inh conf 44.0% | HEK293 MPD ctr inactive
O=C1C(Cl)=C(NS(=O)(=O)c2ccc([N+](=O)[O-])cc2)C(=O)c2ccccc21	CHT inh -5.8 | CHT inh conf 49% | HEK293 MPD ctr 2.3
